Source: PubChem BioAssay
PK Bst = pyruvate kinase (B. stearothermophilus) modulation; 51,000 compounds, 1.2% hits; purified pyruvate kinase, luminescence ATP production; ribose 5-phosphate activator present at AC10; Potency, µM; in the data active = potency below about 11 µM; inconclusive = mostly about 12 µM to 25 µM;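 the screen sought inhibitors and activators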;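 note: scaled between full activation by ribose 5 phosphate and full inhibition by luteolin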
FLuc inh = inhibitors of firefly luciferase; P08659; purified firefly luciferase, luminescence, 8 min; 72,000 compounds, 2.2% hits; Potency, µM (highest dose often 57.1 µM), for the others: top-dose activity change, negative = inhibition, usual class: inhibitors; AID 411; active = well fitted inhibition curve with a large enough effect; inconclusive = small, poorly fitted or top-dose-only effect; note: nearly all actives have a fitted effect of over 40% in size
Target sequence (P08659 whole entry, looked up): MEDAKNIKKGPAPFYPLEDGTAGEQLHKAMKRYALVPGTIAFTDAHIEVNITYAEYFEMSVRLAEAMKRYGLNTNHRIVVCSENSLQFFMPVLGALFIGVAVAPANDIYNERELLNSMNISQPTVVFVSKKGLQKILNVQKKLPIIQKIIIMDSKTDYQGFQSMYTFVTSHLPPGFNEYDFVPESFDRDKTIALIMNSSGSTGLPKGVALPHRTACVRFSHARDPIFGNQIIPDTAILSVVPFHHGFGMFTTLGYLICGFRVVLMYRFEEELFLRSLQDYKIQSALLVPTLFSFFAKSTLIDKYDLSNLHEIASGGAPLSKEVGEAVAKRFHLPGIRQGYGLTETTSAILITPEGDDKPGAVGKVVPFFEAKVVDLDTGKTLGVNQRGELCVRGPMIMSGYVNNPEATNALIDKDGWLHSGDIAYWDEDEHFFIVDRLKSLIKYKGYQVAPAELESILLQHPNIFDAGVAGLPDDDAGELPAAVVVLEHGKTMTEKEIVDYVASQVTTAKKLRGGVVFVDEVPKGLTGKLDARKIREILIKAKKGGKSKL
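Firefly luciferase (PKLight detection mix) with 10 uM ATP in pH 7.2 imidazole buffer (KCl, MgCl2, Tween 20, BSA). Compounds tested across a concentration series (qHTS). Luminescence read after 8 min at ambient temperature.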
* = called active by the depositor; i = inactive; ? = inconclusive; / = no result shown; [ ] = another dose, or the depositor's remark. This is a sample that favours compounds with a hit; in the whole collection about 2.5% have one here. Unless noted, % is set by controls: 0 for no effect and ±100 for the full control effect; potency is the fitted concentration of half-maximal effect.

SMILES	PK Bst	FLuc inh
CC1CCN(C(=O)c2cc(-c3ccccc3O)on2)CC1	/	10µM*
c1ccc2c(c1)nnn1c3ccccc3nc21	/	12.6µM*
OCc1nc2ccccc2n1CCCOc1ccc(Br)cc1	?	12.6µM*
O=C(O)C(Sc1ccc(Cl)cc1)Sc1ccc(Cl)cc1	/	2.6%[11.4 µM]
O=C(Nc1ccc(Cl)cc1)c1ccncc1	/	-0.8%
C(CCc1nnc2c(n1)CCCC2)Cc1nnc2c(n1)CCCC2	/	1.0%[11.4 µM]
Nc1nc2c(nc(Br)n2[C@@H]2O[C@H]3COP(=O)(O)O[C@@H]3[C@H]2O)c(=O)[nH]1	/	-3.4%
Cc1nn(Cc2ccc(C(=O)Nc3nccs3)cc2)c(C)c1Cl	3.05*	-1.4%
CCOc1ccc(-c2noc(CCC(=O)NC)n2)cc1OCC	>57	-0.6%
Cc1nc2c3cnn(-c4ccccc4)c3ncn2n1	/	-13.1%
O=C(CSc1nnnn1-c1ccccc1)NC(=O)Nc1ccc2c(c1)OCCO2	/	15.8µM*
COc1cccc(-c2nc(-c3ccc(NC(=O)c4cccnc4)cc3)no2)c1	>57	0.7%
COC(OC)[C@@H](C)[C@H](OC)[C@@H](C)[C@H](OC)c1ccccc1	/	-1.4%[11.4 µM]
O=C(Cn1nnc(-c2ccc3c(c2)OCO3)n1)N1CCOCC1	>57	1.1%
CCN=C(N)CSS(=O)(=O)O	/	-0.1%[11.4 µM]
NC(=O)C1CCN(c2oc(-c3ccccc3F)nc2S(=O)(=O)c2ccc(Cl)cc2)CC1	11.2*	-0.6%
CSc1nc2[nH]c3c(c2c2ncnn12)CCCC3	0.423*	-3.6%[25.5 µM]
O=S(=O)(O)c1cc(O)c2c(N=Cc3ccccc3O)cc(S(=O)(=O)O)cc2c1	/	-8.6%[11.4 µM]
CC1(C)[C@@H]2CC[C@@]1(CS(=O)(=O)Nc1ccccc1)C(=O)C2	/	2.2%[11.4 µM]
N#C[C@H](c1ccccc1)N1CCCN([C@@H](C#N)c2ccccc2)C1c1ccccc1O (stereo not given in full)	/	2.2%[11.4 µM]
Cc1ccn2cc(C(=O)Nc3nnc(C)s3)nc2c1	>57	-2.0%
O=C(CSc1nnnn1Cc1ccccc1)Nc1ccc2c(c1)OCCO2	>57	-3.6%
Cn1cccc1C(=O)OCc1csc(-c2ccccc2)n1	9.32*	7.94µM*
c1ccc(CCc2ccccc2-c2nc(-c3ccccn3)no2)cc1	/	1.0%
CCOc1ccccc1/C=C(\C#N)C(N)=O	/	0.5%[11.4 µM]
SMILES	PK Bst	FLuc inh
CC(=Nc1cccc(O)c1)c1sc2ccccc2c1O	8.21*	7.94µM*
Cc1ccccc1-c1nc2cc(N)ccc2o1	?	12.6µM*
COc1cc(CC(=O)N2CCc3ccccc32)cc(OC)c1OC	>57	1.7%
O=C(O)CN(CC(=O)O)c1ccccc1	/	0.8%[11.4 µM]
CSc1ncnc2c1ncn2CC(=O)[C@H]1CC[C@H]2[C@H]3CCC4=CC(=O)CC[C@@]4(C)[C@@H]3CC[C@@]12C	/	-0.1%[11.4 µM]
Brc1ccc(-c2nnc(-c3ccccc3Br)o2)cc1	/	3.98µM*
O=c1c[n+](CC[n+]2cc(=O)o[nH]2)[nH]o1	/	1.2%[11.4 µM]
O=C(Cc1cccs1)N1CCN(c2ccccn2)CC1	/	4.6%
CC(=O)O[C@@H]1C[C@]2(C)[C@H](C[C@@H](O)[C@H]3[C@@]4(C)CC[C@@H](O)[C@@H](C)[C@@H]4CC[C@@]32C)/C1=C(\CCC=C(C)C)C(=O)O	/	1.9%
O=C(c1cn(-c2ccccc2)nc1-c1cccs1)N1CCN(c2ccccn2)CC1	i	25.1µM*
COc1ccc(NC(=O)c2cccs2)cc1OC	>57	-9.7%
O=C(O)CCn1cnc2c(=S)nc[nH]c21	/	2.0%[11.4 µM]
CC(C)(C)c1cc2c(O)c(c1)Cc1cc(C(C)(C)C)cc(c1O)Cc1cc(C(C)(C)C)cc(c1O)Cc1cc(C(C)(C)C)cc(c1O)Cc1cc(C(C)(C)C)cc(c1O)Cc1cc(C(C)(C)C)cc(c1O)Cc1cc(C(C)(C)C)cc(c1O)Cc1cc(C(C)(C)C)cc(c1O)C2	/	0.9%[11.4 µM]
CCN1C(=O)[C@H]2[C@H]3[C@H](O)[C@H](O)C/C(=N/O[C@@H]4O[C@@H](COC(C)=O)[C@@H](OC(C)=O)[C@@H](OC(C)=O)[C@H]4OC(C)=O)[C@H]3CC[C@@H]2C1=O	/	-4.5%[11.4 µM]
COc1ccc(OC)c2[nH]c(=O)c(CCNC(=O)c3ccc(S(=O)(=O)N(C)C)cc3)cc12	>57	-0.9%
CC1=NCC[N@@+]1(CCc1ccccc1)Cc1ccccc1	/	4.0%[11.4 µM]
Cc1ccc(-c2nc(-c3cccnc3)no2)cc1	?	12.6µM*
O=C(OCc1nc2ccccc2c(=O)[nH]1)c1cccs1	>57	-0.5%
C[N+](C)(C)CC(=O)N/N=C\c1c(O)ccc2ccccc12	/	3.4%[11.4 µM]
CCCN1Cc2cccc(C(=O)Nc3ccc4c(c3)OCCO4)c2C1=O	/	12.6µM*
O=C(Nc1ccc2c(c1)OCO2)c1ccc(Br)s1	?	12.6µM*
COC(=O)c1ccc(-c2nc(-c3cccs3)no2)cc1	/	1.58µM*
Cc1c(CCC(=O)O)c(=O)oc2cc(O)ccc12	/	0.8%
CCCc1cc(C(=O)Nc2nccs2)cs1	?	7.94µM*
c1ccc(CN2CCC3(CC2)SSC2(CCN(Cc4ccccc4)CC2)SS3)cc1	/	0.4%[11.4 µM]
SMILES	PK Bst	FLuc inh
O=C(NCCN1CCOCC1)c1cccs1	>57	-1.0%
C#CCCCO/N=C1/C[C@@H](O)[C@@H](O)[C@@H]2[C@@H]3C(=O)N(CC)C(=O)[C@H]3CC[C@H]12	/	2.3%[11.4 µM]
CC1=C/C(=N/O)C([C@H]2C=C(C)CC(C)(C)[C@@H]2O)C(C)(C)C1 (stereo not given in full)	/	1.3%[11.4 µM]
Cc1ccc(C(=O)Nc2nc3ccccc3c(=O)s2)cc1	6.81*	?
CCOC(=O)c1ccc(NC(=O)c2ccc3c(c2)OCO3)cc1	>57	-14.3%
Nc1nc(N)c2nn(-c3ccc(C(=O)O)cc3)nc2n1	/	2.5%[11.4 µM]
O=c1c(-c2ccc(Cl)cc2)nc2cnc(N3CCOCC3)nc2n1Cc1ccc(F)cc1	/	0.4%[11.4 µM]
N#Cc1nc(-c2ccc(OCc3ccccc3)cc2)oc1N1CCOCC1	1.96*	5.6%
CCN1CCN(C(=O)N[C@H](C(=O)N[C@@H]2C(=O)N3C(C(=O)O)=C(CSc4nnnn4C)CS[C@@H]23)c2ccc(O)cc2)C(=O)C1=O	/	0.6%[25.5 µM]
COc1nc(-c2ccccc2)ccc1-c1noc(-c2cccs2)n1	>57	-2.0%
CCCCCc1nc2c(=O)n(C)c3ccccc3c2o1	/	-0.2%
Cn1c(=O)c2nc(-c3ccccc3)oc2c2ccccc21	0.432*	-3.2%
Cc1cc(C)nc(N(C#N)CC(=O)N2CCC(C(N)=O)CC2)n1	?	7.94µM*
N#CCCN1CCN(C(=S)c2ccc(-c3cc(Cl)ccc3Cl)o2)CC1	>57	-7.7%
O=[N+]([O-])c1cccc(/C=N\NC2=CS(=O)(=O)C=C2)c1	/	1.7%[11.4 µM]
O=C(Nc1ccc2oc(-c3ccncc3)nc2c1)c1cccs1	3.58*	-9.6%
COc1ccc(Cl)cc1C(=O)Nc1ccc(NC(=O)c2ccco2)cc1	/	1.6%
O=C(Nc1ccc(CN2CCOCC2)cc1)c1cc2ccccc2o1	i	12.6µM*
CC1=CC(=O)C2=C(C)CC[C@@H]3[C@H](OC(=O)[C@H]3C)[C@H]12	/	2.8%[11.4 µM]
Cc1cccc(NC(=O)c2sc(NC(=O)c3ccco3)c(C#N)c2C)c1C	>57	-0.5%
O=c1c(CCc2ccccc2)nc2cnc(N3CCNCC3)nc2n1CCc1ccccc1	/	-0.2%[11.4 µM]
CC(C)c1cc(C(=O)Nc2ccc3c(c2)OCO3)no1	/	7.94µM*
CN(C)S(=O)(=O)c1nc(Cl)c2[nH]cnc2n1	/	3.1%[11.4 µM]
COc1ccc(OC)c(C(=O)Cn2nnc3ccccc3c2=O)c1	>57	2.1%
